Laboratory results from PubChem BioAssay AID2013 (Sanford-Burnham Center for Chemical Genomics, 2009).
Out of some 290,000 compounds screened, about 370 (0.13%) were called active.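 Rule for the calls: active = spots per cell inhibited over 60%, with over 100 cells counted and total cytoplasm intensity under 500,000; inconclusive = wells with under 100 cells, flagged as likely toxic; inactive = the rest.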 Only a selection was taken, and actives are over-represented in it overall. Measured potencies and affinities stand elsewhere.

What follows are compounds tested against G-protein coupled receptor 55 (Homo sapiens) (UniProt Q9Y2T6) (assay: GPR55 antagonists blocking LPI-driven arrestin recruitment, primary screen, imaging, U2OS, beta-arrestin-GFP, LPI agonist (AID 2013;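 note: U2OS cells stably carrying GPR55 and arrestin-GFP stimulated by 5 µM LPI near EC80; imaged beta-arrestin-GFP aggregate spots per cell after agonist stimulation; plate controls were LPI-stimulated DMSO wells for no effect and DMSO wells without LPI for full effect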)). Details: U2OS GPR55 beta-arrestin-GFP translocation imaging, LPI antagonism; at 10 µM; stronger effect = higher value.
Sequence of G-protein coupled receptor 55 (Homo sapiens) (Q9Y2T6 whole entry, looked up): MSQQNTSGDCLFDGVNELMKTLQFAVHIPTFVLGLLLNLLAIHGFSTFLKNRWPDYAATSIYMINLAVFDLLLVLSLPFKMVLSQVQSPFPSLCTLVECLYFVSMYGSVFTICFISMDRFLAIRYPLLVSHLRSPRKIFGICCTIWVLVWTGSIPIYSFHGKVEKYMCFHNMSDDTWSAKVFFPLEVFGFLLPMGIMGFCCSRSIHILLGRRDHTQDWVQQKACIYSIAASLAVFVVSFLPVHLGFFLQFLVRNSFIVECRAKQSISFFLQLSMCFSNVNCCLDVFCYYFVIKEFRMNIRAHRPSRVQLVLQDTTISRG

Compound	inhibition
CC(=O)c1ccc(N2CCN(C3CCC(C(C)(C)C)CC3)CC2)cc1 (centres undefined)	9% (inactive)
CCCSc1ncc(Cl)c(C(=O)Nc2ccc(S(=O)(=O)Nc3ncccn3)cc2)n1	7.3% (inactive)
COc1ccc2c(c1)C(NC(C)=O)C(=O)N2CCc1ccccc1 (centres undefined)	6.6% (inactive)
O=C(O)c1cccc(Nc2cc(Cl)c3nonc3c2[N+](=O)[O-])c1	-6.5% (inactive)
COC(=O)c1cc2c(=O)n3cccc(C)c3nc2n(Cc2cccnc2)c1=N	-5.2% (inactive)
Nc1c2c(nn1-c1ccc(F)cc1)CSC2	-2.1% (inactive)
NS(=O)(=O)c1ccc(NC(=O)C(Sc2ccccc2)c2ccccc2)cc1 (centres undefined)	12.2% (inactive)
COc1cc(/C=C(\C#N)C(=O)NC2CCCCC2C)ccc1OS(=O)(=O)c1ccc(C)cc1 (centres undefined)	28.8% (inactive)
Cc1nn(-c2ccccc2)c2[nH]c(=O)c(CNCc3ccc4c(c3)OCO4)cc12	-26.6% (inactive)
C=CCn1c(O)c(C2=c3ccccc3=NC2=O)sc1=Nc1ccc(O)cc1	5.2% (inactive)
COc1ccc(NC(=O)CCCn2c(=O)[nH]c3ccccc3c2=O)cc1	27.9% (inactive)
CSc1nnc(-c2sccc2OCc2ccc(C)cc2)n1C	28.1% (inactive)
O=C1NC(c2ccccc2)=NC1(Nc1ccccn1)C(F)(F)F (centres undefined)	13.1% (inactive)
Oc1ccccc1N=Nc1nc(-c2ccccc2)c(-c2ccccc2)[nH]1	15.7% (inactive)
C=CCNC(=O)c1cc2c(=O)n3cc(C)ccc3nc2nc1NCC1CCCO1 (centres undefined)	93.3% (active)
Cc1ccc(NC(=O)Nc2cnccn2)c(C)c1	1.4% (inactive)
Cc1nc(SCC(=O)c2cc3ccccc3oc2=O)c(C#N)c(-c2ccccc2)c1C(=O)Nc1ccccc1	3.8% (inactive)
COC(=O)c1cc(C#N)c(Oc2ccc(F)cc2)nc1C	20.6% (inactive)
CCN(CC1COc2ccccc2O1)C(=S)NCCCN(C)C (centres undefined)	5.9% (inactive)
CC(=O)Nc1ccc(NC(=O)CC23CC4CC(CC(C4)C2)C3)cc1	55.6% (inactive)
O=C(O)Cn1ncn(-c2ccc(OC(F)(F)F)cc2)c1=O	4.9% (inactive)
COc1cc(S(=O)(=O)Nc2ccccc2)ccc1N=Cc1c(C)[nH]n(-c2ccc(C)cc2)c1=O	7.7% (inactive)
O=C(NC(NC(=S)Nc1ccccc1C(=O)O)C(Cl)(Cl)Cl)c1ccco1 (centres undefined)	15.9% (inactive)
COc1ccccc1NC(=O)COC(=O)c1ccccc1C(=O)N1CCN(c2ccccc2)CC1	-1.1% (inactive)

Compound	inhibition
COCCCNC(=O)CCc1ccccc1	-1.2% (inactive)
COc1ccccc1N1CCN(CCCCOc2ccc(C)cc2C)CC1	18.9% (inactive)
CCOC(=O)C1=C(c2ccccc2)NC(=O)NC1c1ccc(OC)cc1OC (centres undefined)	11.3% (inactive)
CN(C)c1nccc(N(Cc2ccccc2)Cc2ccccc2)c1C#N	49.1% (inactive)
OC(CNCCc1ccc(C(F)(F)F)cc1)COc1ccc2ccccc2c1 (centres undefined)	30.5% (inactive)
O=S1(=O)CCC(NC(=S)SCc2ccccc2Br)C1 (centres undefined)	8.1% (inactive)
NS(=O)(=O)c1ccc(NC(=S)Nc2ccc(C(=O)N3CCCCC3)cc2)cc1	0.7% (inactive)
COc1ccccc1C(c1nnnn1Cc1ccco1)N1CCN(c2cccc(C)c2C)CC1 (centres undefined)	15.4% (inactive)
O=C(/C=C/c1ccco1)Nc1ccccc1N1CCOCC1	10.8% (inactive)
CC(c1ccc(F)cc1)n1cc(C(=O)NCc2ccccn2)nn1 (centres undefined)	-1.6% (inactive)
CCOc1ccc(CN2CCNC(=O)C2CC(=O)NCc2csc(C)n2)cc1 (centres undefined)	-5.2% (inactive)
CS(=O)(=O)CCC(C(=O)OCC(=O)c1ccc(Cl)cc1)N1C(=O)c2ccccc2C1=O (centres undefined)	-0.1% (inactive)
OCCNc1nc(NCc2ccccc2)c2ccccc2n1	-6.4% (inactive)
CCOC(=O)c1c(N)sc(C(O)(C(F)(F)F)C(F)(F)F)c1-c1ccc(Cl)cc1	5.7% (inactive)
Cc1cc(Nc2ccc(F)cc2F)n2ncnc2n1	-4.7% (inactive)
O=C(c1ccccc1[N+](=O)[O-])N1CCN(Cc2ccc3c(c2)OCO3)CC1	0.2% (inactive)
N#Cc1ccccc1NC(=O)CN1CCOCC1	9.8% (inactive)
Cc1oc(-c2cccc(Cl)c2)nc1CS(=O)(=O)CC(=O)NCCN1CCOCC1	-0.5% (inactive)
Cc1cc(/C=N/Nc2ccc([N+](=O)[O-])cn2)c(C)n1-c1ccccc1	13.4% (inactive)
CCCCNC(=O)C(Sc1ccccc1)c1ccccc1 (centres undefined)	-9.3% (inactive)
O=C(CSc1ncccn1)N1CCN(S(=O)(=O)c2ccccc2)CC1	9.7% (inactive)
NC(=O)C1(N2CCCCC2)CCN(C2CC(=O)NC2=O)CC1 (centres undefined)	9.8% (inactive)
CCNc1cc(Nc2c(C)n(C)n(-c3ccccc3)c2=O)c([N+](=O)[O-])c2nonc12	3.6% (inactive)
CC1=C(C(=O)OCc2ccccc2)C(c2ccc3ccccc3c2)NC(=O)N1CCCC(=O)O (centres undefined)	1.7% (inactive)

Compound	inhibition
O=C(O)CNS(=O)(=O)c1ccc(-c2ccccc2)cc1	75.2% (active)
COc1ccc(C2CCCN2CC(O)COc2ccccc2C(C)C)cc1 (centres undefined)	5.6% (inactive)
Cc1ccc(/C=C2/N=C(c3ccccc3)NNC2=O)cc1	-5.1% (inactive)
COc1cc(/C=N/NC(=O)c2cc(C3CC3)[nH]n2)ccc1O	6.5% (inactive)
CCCCCn1c(CNC(C)=O)nc2ccccc21	2.6% (inactive)
c1ccc(CN2CCC(Nc3nc(-c4ccccc4)nc4ccccc34)CC2)cc1	31% (inactive)
O=c1[nH]ncn1-c1ccccc1	0.1% (inactive)
C/C=C(\C)C(=O)N1CC2(CC(c3cccc(NC(=O)COc4ccc(Cl)cc4)c3)=NO2)C[C@@H]1C(N)=O (some centres undefined)	-0.1% (inactive)
CCOC(=O)c1c(NC(=O)C2=C(C)NC(=S)NC2c2ccc(F)cc2)sc(C)c1C (centres undefined)	64.1% (active)
CC(C)N=C(NS(=O)(=O)c1ccccc1)C(Cl)(Cl)Cl	52.5% (inactive)
Cc1ccc(-c2ccccc2[C@@H]2C[C@H]3CN(C)C(=O)[C@]34CCCN24)o1	-2.8% (inactive)
CCOc1ccc(C(=O)NC(=S)N(Cc2ccccc2)Cc2ccccc2)cc1	8.8% (inactive)
NC(=O)c1ccc[n+](CC(=O)c2ccc(Br)cc2)c1	9.5% (inactive)
CCOC(=O)c1c(C)n(C)c2cc(Br)c(OC)cc12	7.4% (inactive)
CC(C)(C)n1nnnc1C(c1cccnc1)N(Cc1ccccc1)Cc1cccs1 (centres undefined)	59.7% (inactive)
O=C(OCn1ncc(Br)c(Br)c1=O)c1c(F)cccc1F	-5.4% (inactive)
Cc1ccc(C(c2nnnn2C2CCCCC2)N2CCc3ccccc32)cc1 (centres undefined)	4.6% (inactive)
C=CCN(C(=O)CNC(=O)c1ccco1)C(C(=O)NC1CCCCC1)c1ccccc1 (centres undefined)	-5.9% (inactive)
C=CCNC(=O)/C(C#N)=C/c1ccccc1[N+](=O)[O-]	13.3% (inactive)
Cc1cc(C)c(C(=O)Nc2ccc(S(=O)(=O)Nc3onc(C)c3C)cc2)c(C)c1	4.6% (inactive)
COC(=O)c1[nH]c2ccccc2c1NC(=O)c1ccccc1[N+](=O)[O-]	12.4% (inactive)
O=S(=O)(c1ccc(F)cc1)N1CCc2ccccc21	9.6% (inactive)
C[N+]1=C(/C=C/Nc2ccccc2Cl)C(C)(C)c2ccccc21	0.9% (inactive)
C[C@@H]1C[C@@H]2OC(=O)[C@]3(C)[C@H]2[C@@H](OC3(C)O)[C@]2(C)C(=O)C=C[C@H]12 (some centres undefined)	6.3% (inactive)

Compound	inhibition
COc1ccc(OC)c(-c2csc(NC(=O)c3ccc(OCC4CCCO4)cc3)n2)c1 (centres undefined)	-3% (inactive)
CCN1CCCC1CN(Cc1cc2cc(OC)ccc2[nH]c1=O)C(=O)NCc1ccccc1 (centres undefined)	11.3% (inactive)
O=C(NCCc1ccccc1)C1COc2ccccc2O1 (centres undefined)	5.5% (inactive)
COc1ccc(C2Nc3cc(OC)ccc3-n3cccc32)cc1 (centres undefined)	8.6% (inactive)
Cc1ccc(OCc2ccc(C#N)cc2)c(C(=O)c2cc(C#N)c(=O)n(C3CC3)c2)c1	-4.5% (inactive)
CCOC(=O)C1=C(C(F)(F)F)Nc2ncnn2C1c1cccc(OC)c1OC (centres undefined)	13.1% (inactive)
O=C(CSc1nc2ccccc2[nH]1)N=Nc1c(O)[nH]c2ccccc12	-8.4% (inactive)
N=C1S/C(=C\c2ccccc2F)C(=O)N1c1ccc(F)cc1	7.1% (inactive)
Nc1nonc1-n1nnc(C(=O)N/N=C/c2ccccc2Cl)c1-c1ccc2c(c1)OCO2	-3.5% (inactive)
O=C(CCS(=O)(=O)c1cccc2nonc12)N1CCOCC1	-5.5% (inactive)
O=c1[nH]c(=S)[nH]c2sc3c(c12)CCCCCC3	-0.5% (inactive)
O=C1/C(=C/c2ccccc2)SC(=S)N1C1CCS(=O)(=O)C1 (centres undefined)	9.4% (inactive)
O=C(COC(=O)C1CC2C=CC1C2)Nc1cccc(S(=O)(=O)N2CCCCC2)c1 (centres undefined)	-15.5% (inactive)
Cc1nc2ccccc2n1CC(O)Cn1c(C(F)(F)F)nc2ccccc21 (centres undefined)	6.6% (inactive)
O=S(=O)(Nc1ccc(Cc2ccncc2)cc1)c1ccc(Br)cc1	2.9% (inactive)
CC(=O)c1c(C)nc2ccccn12	5.4% (inactive)
O=C(NC12CC3CC(CC(C3)C1)C2)c1ccc(-c2ccccc2Cl)o1	-9.4% (inactive)
O=[N+]([O-])c1c(Nc2ccccc2O)cc(Cl)c2nonc12	-4% (inactive)
CCOC(=O)/C(C#N)=C/c1cn(CCC(=O)O)nc1-c1cccc(Br)c1	1.6% (inactive)
Cc1c(Br)c([N+](=O)[O-])nn1CC(=O)N1CCN(C23CC4CC(CC(C4)C2)C3)CC1	10.9% (inactive)
c1ccc(-c2ccc(-c3nccc4ccccc34)[nH]2)cc1	36% (inactive)
O=C1Nc2ccccc2N(O)N1c1ccc(S(=O)(=O)N2CCCCCC2)cc1	7.8% (inactive)
